log2 fold change data for ten targets are collected here from the supplement of paper PMC10849652.

Targets with a hit are over-represented here; the source holds about 8,800 in all. About 0.5% of all pairs of compound and target were hits. Values without a mark were called inactive.

Experiment in all cases: log2 fold change, soluble protein after heating vs DMSO (PISA); higher = thermal stabilisation; K562 lysate, 10 uM; active = over 0.2 and 3.5 SD of the protein, either way, in both replicates (recomputed)
Compound in one assay: Cc1cn(-c2cc(NC(=O)c3ccc(C)c(Nc4nccc(-c5cccnc5)n4)c3)cc(C(F)(F)F)c2)cn1 [nilotinib]
The method in brief: (§1)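 Values give the log-two fold change in thermal stability against solvent controls, from duplicates. Crude K562 extract at 1 mg/mL protein, made by dounce homogenisation in PBS pH 7.4 with 1 mM MgCl2, was treated with 10 μM compound for 30 min. After 3 min heating across 48°C-58°C, aliquots were pooled, adjusted to 0.5% NP-40 at 4°C and centrifuged at 21,000xg for 90 min. The supernatant was measured by TMTpro 16plex LC-MS/MS with channel sums equalised.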

Compound in assay [1]: Cc1nc(Nc2n[nH]c3c2CN(C(=O)N[C@H](CN(C)C)c2ccccc2)C3(C)C)c2sccc2n1
The method in brief: as §1

Compound in a further assay: Cc1nc(Nc2ncc(C(=O)Nc3c(C)cccc3Cl)s2)cc(N2CCN(CCO)CC2)n1 [dasatinib]
In short, it runs like this: as §1

Compound in assay [2]: Cc1ncc(-c2ccnc(Nc3ccc(S(C)(=O)=O)cc3)n2)n1C(C)C
The method in brief: as §1

Compound in assay [3]: Cn1cc(-c2ccc3c(c2)CCN3C(=O)Cc2cccc(C(F)(F)F)c2)c2c(N)ncnc21
In short, it runs like this:
as §1

Compound in another assay: Cn1cc(CNCC2CCN(c3ncc(C(=O)NO)cn3)CC2)c2ccccc21 [quisinostat]
In short, it runs like this:
as §1

Compound in a further assay: Cn1cncc1[C@@](N)(c1ccc(Cl)cc1)c1ccc2c(c1)c(-c1cccc(Cl)c1)cc(=O)n2C [tipifarnib]
The method in brief:
as §1

Compound in assay [4]: NC(=O)Nc1cc(-c2cccc(F)c2)sc1C(=O)N[C@H]1CCCNC1
In short, it runs like this:
as §1

Compound in assay [5]: NC(=O)c1cnc(N[C@@H]2CCCC[C@@H]2N)nc1Nc1cccc(-n2nccn2)c1
The method in brief: as §1

Compound in assay [6]: NC1(c2ccc(-c3nc4ccn5c(=O)[nH]nc5c4cc3-c3ccccc3)cc2)CCC1
The method in brief:
as §1

Compound in assay [7]: NCC(=O)Nc1ccc(-n2nc(C(F)(F)F)cc2-c2ccc3c(ccc4ccccc43)c2)cc1
The method in brief:
as §1

Compound in the next assay: O=C(CCCCCCC(=O)Nc1ccccc1)NO [vorinostat]
In short, it runs like this: as §1

Compound in a further assay: O=C(O)c1ccc2c(c1)nc(Nc1cccc(Cl)c1)c1ccncc12 [silmitasertib]
The method in brief: as §1

Compound in assay [8]: O=C1NC(=O)C(c2cnc3ccccn23)=C1c1cn2c3c(cc(F)cc13)CN(C(=O)N1CCCCC1)CC2
In short, it runs like this:
as §1

Compound in the next assay: c1cn2cc(-c3ccc4cn[nH]c4c3)nc(Nc3ccc(N4CCOCC4)cc3)c2n1 [entospletinib]
In short, it runs like this:
as §1

UniProt O43149, sequence (O43149 whole entry, looked up): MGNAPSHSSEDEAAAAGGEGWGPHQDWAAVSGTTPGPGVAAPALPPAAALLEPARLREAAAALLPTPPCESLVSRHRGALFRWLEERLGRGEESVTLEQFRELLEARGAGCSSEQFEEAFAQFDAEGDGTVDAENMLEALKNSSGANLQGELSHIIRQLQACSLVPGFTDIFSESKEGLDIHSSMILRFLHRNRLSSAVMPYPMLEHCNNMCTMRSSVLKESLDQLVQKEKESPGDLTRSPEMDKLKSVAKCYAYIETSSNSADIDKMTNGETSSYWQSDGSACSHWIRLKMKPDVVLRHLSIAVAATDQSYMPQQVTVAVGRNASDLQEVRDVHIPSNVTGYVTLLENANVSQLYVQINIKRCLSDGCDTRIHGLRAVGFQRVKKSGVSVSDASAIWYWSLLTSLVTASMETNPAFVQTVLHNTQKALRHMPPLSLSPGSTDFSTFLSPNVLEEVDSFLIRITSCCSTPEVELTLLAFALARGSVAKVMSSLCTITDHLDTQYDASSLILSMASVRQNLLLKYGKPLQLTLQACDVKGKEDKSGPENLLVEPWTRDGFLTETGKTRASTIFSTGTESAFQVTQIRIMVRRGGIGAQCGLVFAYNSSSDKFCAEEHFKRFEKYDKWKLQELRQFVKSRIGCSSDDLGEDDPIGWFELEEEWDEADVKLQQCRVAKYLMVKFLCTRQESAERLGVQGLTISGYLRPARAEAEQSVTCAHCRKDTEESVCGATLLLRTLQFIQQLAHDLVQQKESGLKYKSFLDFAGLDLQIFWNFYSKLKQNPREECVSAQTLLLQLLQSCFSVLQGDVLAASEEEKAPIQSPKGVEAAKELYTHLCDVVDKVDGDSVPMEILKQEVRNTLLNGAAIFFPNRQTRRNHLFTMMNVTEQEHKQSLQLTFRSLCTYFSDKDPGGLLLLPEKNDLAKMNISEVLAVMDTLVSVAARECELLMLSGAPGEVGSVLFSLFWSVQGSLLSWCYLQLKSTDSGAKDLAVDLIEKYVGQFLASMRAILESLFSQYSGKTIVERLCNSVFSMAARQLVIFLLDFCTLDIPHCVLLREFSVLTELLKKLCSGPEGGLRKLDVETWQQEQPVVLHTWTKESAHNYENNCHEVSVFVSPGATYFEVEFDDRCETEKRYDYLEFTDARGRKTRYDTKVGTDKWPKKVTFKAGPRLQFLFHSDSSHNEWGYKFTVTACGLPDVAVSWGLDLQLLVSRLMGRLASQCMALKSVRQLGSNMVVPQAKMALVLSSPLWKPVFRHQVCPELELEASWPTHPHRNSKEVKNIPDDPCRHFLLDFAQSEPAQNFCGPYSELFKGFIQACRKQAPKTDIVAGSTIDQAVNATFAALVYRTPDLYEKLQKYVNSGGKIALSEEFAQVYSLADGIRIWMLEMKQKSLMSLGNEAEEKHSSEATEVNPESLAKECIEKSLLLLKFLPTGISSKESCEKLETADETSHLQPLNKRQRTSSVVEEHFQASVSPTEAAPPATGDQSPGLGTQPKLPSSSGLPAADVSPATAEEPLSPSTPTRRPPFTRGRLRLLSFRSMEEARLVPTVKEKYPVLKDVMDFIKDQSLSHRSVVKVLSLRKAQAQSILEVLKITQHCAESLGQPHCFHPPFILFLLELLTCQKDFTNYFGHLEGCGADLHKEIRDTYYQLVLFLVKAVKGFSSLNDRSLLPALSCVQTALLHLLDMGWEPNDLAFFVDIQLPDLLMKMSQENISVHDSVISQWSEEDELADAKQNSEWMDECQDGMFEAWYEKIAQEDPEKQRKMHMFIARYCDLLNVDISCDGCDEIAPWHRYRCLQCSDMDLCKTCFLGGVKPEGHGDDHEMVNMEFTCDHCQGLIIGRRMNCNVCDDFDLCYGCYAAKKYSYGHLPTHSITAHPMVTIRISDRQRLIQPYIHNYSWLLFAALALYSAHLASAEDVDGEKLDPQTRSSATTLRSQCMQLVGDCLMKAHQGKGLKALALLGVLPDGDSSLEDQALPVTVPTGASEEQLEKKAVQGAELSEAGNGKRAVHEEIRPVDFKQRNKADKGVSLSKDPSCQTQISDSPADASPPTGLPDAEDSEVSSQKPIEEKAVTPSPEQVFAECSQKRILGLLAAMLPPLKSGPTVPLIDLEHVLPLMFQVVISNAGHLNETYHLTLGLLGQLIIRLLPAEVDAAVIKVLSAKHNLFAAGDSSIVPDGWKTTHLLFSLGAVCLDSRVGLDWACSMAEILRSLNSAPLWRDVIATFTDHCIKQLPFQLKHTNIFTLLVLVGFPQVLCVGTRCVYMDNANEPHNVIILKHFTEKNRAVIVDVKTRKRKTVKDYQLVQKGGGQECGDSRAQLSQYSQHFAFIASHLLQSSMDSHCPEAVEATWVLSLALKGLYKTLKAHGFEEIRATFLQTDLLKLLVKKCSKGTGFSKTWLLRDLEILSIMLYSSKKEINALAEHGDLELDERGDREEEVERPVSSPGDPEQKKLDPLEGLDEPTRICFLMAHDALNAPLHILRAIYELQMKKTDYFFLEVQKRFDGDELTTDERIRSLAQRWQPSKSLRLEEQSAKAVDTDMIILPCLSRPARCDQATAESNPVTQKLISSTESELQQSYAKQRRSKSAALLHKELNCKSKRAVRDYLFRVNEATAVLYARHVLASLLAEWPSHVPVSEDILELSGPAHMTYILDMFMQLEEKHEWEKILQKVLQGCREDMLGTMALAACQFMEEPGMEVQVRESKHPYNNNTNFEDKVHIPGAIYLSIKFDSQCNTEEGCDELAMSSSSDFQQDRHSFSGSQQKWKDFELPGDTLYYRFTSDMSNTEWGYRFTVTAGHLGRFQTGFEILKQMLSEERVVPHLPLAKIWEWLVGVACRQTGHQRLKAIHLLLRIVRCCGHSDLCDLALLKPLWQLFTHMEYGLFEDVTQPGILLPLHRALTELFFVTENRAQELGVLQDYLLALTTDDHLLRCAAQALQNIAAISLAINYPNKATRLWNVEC
UniProt Q86UK7, sequence (Q86UK7 whole entry, looked up): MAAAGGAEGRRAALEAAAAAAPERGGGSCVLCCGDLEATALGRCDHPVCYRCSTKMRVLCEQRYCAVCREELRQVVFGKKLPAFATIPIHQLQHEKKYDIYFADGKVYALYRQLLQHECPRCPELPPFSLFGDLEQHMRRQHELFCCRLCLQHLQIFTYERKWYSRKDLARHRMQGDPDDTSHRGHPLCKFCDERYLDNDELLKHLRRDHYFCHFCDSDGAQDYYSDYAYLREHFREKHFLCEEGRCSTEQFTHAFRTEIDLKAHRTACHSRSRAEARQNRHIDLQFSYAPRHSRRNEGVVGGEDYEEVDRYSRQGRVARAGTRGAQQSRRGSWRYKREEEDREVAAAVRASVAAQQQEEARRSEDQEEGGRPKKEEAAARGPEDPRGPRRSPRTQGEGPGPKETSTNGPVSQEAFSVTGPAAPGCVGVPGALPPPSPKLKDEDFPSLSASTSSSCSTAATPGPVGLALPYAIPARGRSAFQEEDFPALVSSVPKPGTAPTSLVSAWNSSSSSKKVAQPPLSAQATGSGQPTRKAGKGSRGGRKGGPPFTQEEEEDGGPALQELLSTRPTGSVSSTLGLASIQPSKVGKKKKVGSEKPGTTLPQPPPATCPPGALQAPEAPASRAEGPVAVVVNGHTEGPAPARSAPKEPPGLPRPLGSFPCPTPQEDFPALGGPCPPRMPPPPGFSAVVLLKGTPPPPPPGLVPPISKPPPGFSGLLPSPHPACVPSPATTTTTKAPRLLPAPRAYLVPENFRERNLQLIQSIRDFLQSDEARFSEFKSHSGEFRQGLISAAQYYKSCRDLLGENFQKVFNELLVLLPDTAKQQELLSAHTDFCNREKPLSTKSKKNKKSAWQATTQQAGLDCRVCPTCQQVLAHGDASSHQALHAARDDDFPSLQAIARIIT
UniProt Q9H6R7, sequence (Q9H6R7 whole entry, looked up): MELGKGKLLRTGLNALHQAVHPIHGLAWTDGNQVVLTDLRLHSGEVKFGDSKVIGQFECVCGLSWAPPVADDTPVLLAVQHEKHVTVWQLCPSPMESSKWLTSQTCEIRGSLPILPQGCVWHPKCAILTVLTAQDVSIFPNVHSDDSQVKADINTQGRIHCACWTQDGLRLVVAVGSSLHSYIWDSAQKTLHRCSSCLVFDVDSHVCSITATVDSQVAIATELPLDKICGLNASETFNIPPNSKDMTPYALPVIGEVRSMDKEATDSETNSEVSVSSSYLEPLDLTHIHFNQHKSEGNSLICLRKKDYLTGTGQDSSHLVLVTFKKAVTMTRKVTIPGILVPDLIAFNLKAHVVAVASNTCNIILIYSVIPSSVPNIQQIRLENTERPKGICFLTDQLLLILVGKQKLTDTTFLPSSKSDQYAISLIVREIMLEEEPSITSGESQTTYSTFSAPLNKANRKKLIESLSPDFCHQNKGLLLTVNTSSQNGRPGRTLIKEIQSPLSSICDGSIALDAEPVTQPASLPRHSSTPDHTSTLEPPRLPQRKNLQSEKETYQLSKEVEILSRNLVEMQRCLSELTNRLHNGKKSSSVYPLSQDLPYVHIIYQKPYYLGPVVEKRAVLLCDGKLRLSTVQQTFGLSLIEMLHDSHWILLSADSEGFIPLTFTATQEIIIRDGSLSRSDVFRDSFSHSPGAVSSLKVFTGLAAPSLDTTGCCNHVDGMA
UniProt Q86WB0, sequence (Q86WB0 whole entry, looked up): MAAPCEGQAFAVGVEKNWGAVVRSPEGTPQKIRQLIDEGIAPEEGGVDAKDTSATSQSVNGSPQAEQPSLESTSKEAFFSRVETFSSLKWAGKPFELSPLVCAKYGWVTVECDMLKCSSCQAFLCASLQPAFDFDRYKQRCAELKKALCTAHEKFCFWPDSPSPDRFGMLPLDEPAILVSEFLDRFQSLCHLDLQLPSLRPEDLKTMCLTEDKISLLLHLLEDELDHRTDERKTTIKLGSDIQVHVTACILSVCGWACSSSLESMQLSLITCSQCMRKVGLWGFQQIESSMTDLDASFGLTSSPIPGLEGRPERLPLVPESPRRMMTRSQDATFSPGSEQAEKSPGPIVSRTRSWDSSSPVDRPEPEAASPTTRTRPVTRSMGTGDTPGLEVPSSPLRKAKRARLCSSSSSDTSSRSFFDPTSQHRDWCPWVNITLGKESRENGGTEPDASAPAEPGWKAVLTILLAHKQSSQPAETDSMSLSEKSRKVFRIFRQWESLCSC

In the case of ZNF318 (UniProt Q5VUA4), the log2 fold change with nilotinib was 0.043; in assay [1], -0.05; with dasatinib it was -0.104; in [2], -0.034; in [3], -0.002; in the assay with quisinostat, 0.088. Also, the log2 fold change was -0.065 with tipifarnib; -0.004 in assay [4]; -0.078 in assay [5]; -0.028 in assay [6]; 0.064 in assay [7]; -0.332 (active) in the assay with vorinostat. Moreover, the results for the log2 fold change (with silmitasertib; in assay [8]; in the assay with entospletinib) were -0.045, -0.059 and -0.024, respectively.
In the case of VAC14 (UniProt Q08AM6), the log2 fold change with nilotinib was -0.014; in assay [1], 0.018; in the assay with dasatinib it was -0.022; in [2], 0.009; in assay [3] it was 0.058; with quisinostat, -0.07. In addition, the log2 fold change in the assay with tipifarnib was -0.059; in assay [4] it was 0.012; in assay [5] it was -0.002; in assay [6], -0.027; in assay [7], -0.02; with vorinostat, -0.229 (active). Further, the log2 fold change in the assay with silmitasertib is 0.041; in assay [8] it was 0.005; in the assay with entospletinib it was -0.008.
On to WDR24 (UniProt Q96S15), for which the log2 fold change is 0.124 in the assay with nilotinib; -0.09 in assay [1]; -0.072 with dasatinib; 0.05 in assay [2]; -0.022 in assay [3]; -0.013 with quisinostat. Also, the log2 fold change with tipifarnib is -0.096; in assay [4], 0.038; in assay [5], 0.04; in assay [6] it was -0.002; in [7], 0.041; with vorinostat, -0.202. Further, the figures for the log2 fold change (with silmitasertib; in assay [8]; with entospletinib) were 0.134, 0.032 and 0.022, respectively.
Turning to ZZEF1 (UniProt O43149), the log2 fold change in the assay with nilotinib was -0.022; in assay [1], 0; with dasatinib, -0.018; in assay [2], 0.015; in assay [3] it was -0.006; in the assay with quisinostat, -0.07. Besides, the log2 fold change with tipifarnib was 0.007; in [4], 0.008; in [5], 0.021; in [6], -0.03; in assay [7] it was 0.02; with vorinostat it was -0.263 (active). Besides, the log2 fold change with silmitasertib is 0.011; in [8], 0.012; in the assay with entospletinib it was 0.004.
On to ZNF598 isoform 3 (UniProt Q86UK7), for which the log2 fold change with nilotinib was -0.004; in assay [1], -0.022; with dasatinib, -0.063; in [2], 0.031; in [3], 0.032; in the assay with quisinostat it was -0.023. The log2 fold change with tipifarnib is -0.019; in [4], 0.01; in assay [5], 0.011; in [6], 0.029; in [7] it was 0.01; in the assay with vorinostat, -0.338 (active). The log2 fold change in the assay with silmitasertib was 0; in assay [8], 0.024; with entospletinib, -0.017.
As to YLPM1 (UniProt P49750), the log2 fold change with nilotinib was -0.023; in [1], -0.192; in the assay with dasatinib it was 0.018; in assay [2] it was -0.384 (active); in assay [3], 0.021; with quisinostat it was -0.015. In addition, the log2 fold change in the assay with tipifarnib is -0.011; in assay [4], 0.033; in assay [5], 0.041; in assay [6] it was -0.013; in assay [7] it was 0.013; in the assay with vorinostat, -0.126. The log2 fold change in the assay with silmitasertib was -0.011; in [8], 0.017; in the assay with entospletinib it was -0.004.
Regarding ZC3HC1 (UniProt Q86WB0), the log2 fold change was -0.013 with nilotinib; -0.005 in assay [1]; 0.029 with dasatinib; 0.007 in [2]; -0.009 in assay [3]; -0.033 in the assay with quisinostat. Further, the log2 fold change with tipifarnib is -0.03; in assay [4], 0.025; in assay [5] it was 0.017; in [6], 0.024; in assay [7], 0.021; in the assay with vorinostat, -0.368 (active). Besides, the log2 fold change with silmitasertib is -0.034; in assay [8], -0.03; in the assay with entospletinib, 0.01.
Consider ZFPM1 (UniProt Q8IX07), for which the log2 fold change with nilotinib is 0.036; in assay [1], -0.075; with dasatinib, -0.087; in assay [2], 0.042; in assay [3] it was 0.095; with quisinostat, -0.189. Further, the log2 fold change was 0.044 with tipifarnib; 0.034 in assay [4]; -0.082 in [5]; -0.018 in [6]; -0.009 in [7]; -0.251 (active) with vorinostat. In addition, the log2 fold change with silmitasertib is 0; in assay [8], -0.03; with entospletinib, -0.021.
Regarding ZHX1 (UniProt Q9UKY1), the log2 fold change with nilotinib is 0.011; in assay [1], -0.012; with dasatinib it was 0; in [2], 0.06; in [3] it was -0.096; with quisinostat, -0.035. The log2 fold change with tipifarnib is 0.007; in [4], 0.039; in assay [5] it was -0.047; in [6], -0.011; in assay [7] it was 0.043; with vorinostat, -0.249. Also, the log2 fold change with silmitasertib is -0.094; in [8], -0.018; in the assay with entospletinib it was -0.082.
For WDCP (UniProt Q9H6R7), the log2 fold change with nilotinib was -0.01; in [1], 0.001; in the assay with dasatinib, -0.035; in assay [2], 0.006; in [3], -0.018; in the assay with quisinostat, -0.107. In addition, the log2 fold change was 0.009 with tipifarnib; 0.014 in assay [4]; -0.069 in assay [5]; 0.007 in [6]; -0.066 in assay [7]; -0.233 (active) with vorinostat. Further, the values for the log2 fold change (with silmitasertib; in assay [8]; in the assay with entospletinib) were 0.022, 0.02 and -0.036, respectively.
